Measurements taken from PubChem BioAssay AID364 (The Scripps Research Institute Molecular Screening Center, 2006).
The whole screen tested about 3,300 compounds, of which about 50 (2%) were called active.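 How the source made its calls: active means concentration giving half-maximal inhibition at or below 20 micromolar; inactive means half-maximal concentration above 20 micromolar, or not dose tested.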 The list is a sample of the results. Entries with a potency or affinity are not part of this list.

Test: cytotoxicity toward Jurkat T cells, primary screen, cell-based, Jurkat E6.1, NIH starter set (AID 364);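 further: 100% = cells treated with 4 µM doxorubicin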
Details: Jurkat E6.1 viability, ATP luminescence, 48 h; at 4 µM; active compounds read high

SMILES	inhibition
Cc1cc(=O)oc(C)c1C(=O)NC12CC3CC(CC(C3)C1)C2	0.6% (inactive)
COc1ccc2c(c1OC)C(=O)OC2C1c2c(cc3c(c2OC)OCO3)CCN1C (stereo unspecified)	2.6% (inactive)
O=C(O)CC(C(=O)OCC1CCCO1)N1CCOCC1 (stereo unspecified)	11.6% (inactive)
COc1nc(N(C)S(=O)(=O)c2ccc(C)cc2)nc(C)c1Cl	2.3% (inactive)
COc1cccc(OC)c1-c1nn2c(-c3ccco3)nnc2s1	-5.6% (inactive)
Cc1ccc2[nH]c(CCN(C)C)c(CC#N)c2c1	-1% (inactive)
Cn1c(=O)oc2cc(C(=O)c3ccccc3)ccc21	-2.2% (inactive)
CC(=O)Nc1ccc(Oc2ccc3nc(C)[nH]c3c2)cc1	6.6% (inactive)
Cn1c(=O)n(C)c2cc(C(=O)c3ccccc3)ccc21	-1.7% (inactive)
CCC(=O)Nc1nc(C)c(Oc2ccccc2)c(=O)[nH]1	-13.8% (inactive)
CN1CCc2c(sc3ncn4nc(-c5ccccc5O)nc4c23)C1	2.9% (inactive)
CSc1cc(C)nc(N(C)C(C)=O)n1	-4.8% (inactive)
CC1(c2cnc(Nc3ccccc3)s2)CCC(=O)O1 (stereo unspecified)	3.7% (inactive)
CC1CN(c2oc(-c3ccccc3Cl)nc2C#N)CC(C)O1 (stereo unspecified)	-11.7% (inactive)
COc1ccc(/C(O)=C2/C(=O)C(=O)N(CCCN(C)C)C2c2ccccc2)cc1Cl (stereo unspecified)	9.5% (inactive)
COc1cccc(C2/C(=C(\O)c3ccc4c(c3)OCCO4)C(=O)C(=O)N2CCCN(C)C)c1OC (stereo unspecified)	-10.5% (inactive)
C=CCn1cnc2c(c1=O)c1nc3ccccc3nc1n2-c1ccc(Cl)cc1	-1.6% (inactive)
CCCCOC(=O)CSC1=C(C#N)C(c2ccc3c(c2)OCO3)CC(=O)N1 (stereo unspecified)	6.5% (inactive)
CCCOC(=O)CSC1=C(C#N)C(c2ccc3c(c2)OCO3)CC(=O)N1 (stereo unspecified)	29.3% (inactive)
CSc1nc2[nH]c3c(c2c2nnnn12)CCCC3	1.2% (inactive)
CC(=O)Nc1cccc(NC(=O)CSc2nc(C)c(C)c(C)c2C#N)c1	-4.8% (inactive)

SMILES	inhibition
COc1cc(C2C3C(=O)N(c4ccc(F)cc4)C(=O)C3ON2c2ccccc2)ccc1O (stereo unspecified)	2.1% (inactive)
CCCCNc1nc2c(c(=O)n(C)c(=O)n2C)n1Cc1cccc(OC)c1	35.2% (inactive)
COc1cccc(Cn2c(NCC(C)C)nc3c2c(=O)n(C)c(=O)n3C)c1	10.8% (inactive)
CN(C)CCNC(=O)C12CC3(C)CC(C)(CC(C)(C3)C1)C2	-4.1% (inactive)
CCOc1cccc(NC(=O)C2CC(=O)NC(=Nc3ccccc3)S2)c1 (stereo unspecified)	15.4% (inactive)
Cn1c(=O)[nH]c(=O)c2c1nc(Br)n2CCSc1nnnn1-c1ccccc1	-0.6% (inactive)
ClC(Br)=C(n1cnc2ccccc21)n1cnc2ccccc21	3.1% (inactive)
CC(=O)CCn1c(=O)n(CCC(C)=O)c(=O)n(CCC(C)=O)c1=O	4% (inactive)
Clc1ccc2c(c1)C(N1CCNCC1)=Nc1ccccc1O2	2.2% (inactive)
CN1CCN(C2=Nc3ccccc3Oc3ccc(Cl)cc32)CC1	2.6% (inactive)
CC(C)CNC(=O)c1c(N)n(/N=C/c2cccnc2)c2nc3ccccc3nc12	-0.2% (inactive)
COc1cccc(C2C(C(=O)c3sc(C)nc3C)=C(O)C(=O)N2CCN2CCOCC2)c1OC (stereo unspecified)	3.5% (inactive)
CN(C)c1oc(-c2cccs2)nc1C#N	5.5% (inactive)
COc1ccc(-n2c(=O)c3c4c(sc3n3c(C)nnc23)CC(C)CC4)cc1 (stereo unspecified)	-5% (inactive)
COc1ccc(Nc2nc(Nc3ccc(OC)cc3)nc(-n3[nH]c(=O)c(C)c3C)n2)cc1	4.5% (inactive)
COc1ccc(Nc2cc(C)nc3ccccc23)cc1	6.3% (inactive)
Cc1[nH]c2ccc(F)cc2c(=O)c1SC(F)(F)C(F)C(F)(F)F (stereo unspecified)	1.9% (inactive)
COc1ccc(C(=O)c2oc3nc(C)cc(C)c3c2N)cc1	-3.3% (inactive)
C=CCn1c(SCc2c(F)c(F)c(F)c(F)c2F)nc(O)cc1=O	-3.4% (inactive)
CC(C)C(C(=O)Nc1ncn[nH]1)N1C(=O)c2ccccc2C1=O (stereo unspecified)	1% (inactive)
